Screening data from PubChem BioAssay.
Cruzain inh noDet: blocks cruzain activity in detergent-free assay. P25779. 2.3% of 200,000 active. Potency, µM, for inactives: max response, negative = inhibition, most hits filed as inhibitors. purified cruzain, Z-FR-AMC fluorescence, no detergent;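 also: plate controls were enzyme without inhibitor for no effect and buffer without enzyme for full effect; nearly all actives have a fitted effect of over 40% in size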
Target sequence (P25779 123-467 limits assumed): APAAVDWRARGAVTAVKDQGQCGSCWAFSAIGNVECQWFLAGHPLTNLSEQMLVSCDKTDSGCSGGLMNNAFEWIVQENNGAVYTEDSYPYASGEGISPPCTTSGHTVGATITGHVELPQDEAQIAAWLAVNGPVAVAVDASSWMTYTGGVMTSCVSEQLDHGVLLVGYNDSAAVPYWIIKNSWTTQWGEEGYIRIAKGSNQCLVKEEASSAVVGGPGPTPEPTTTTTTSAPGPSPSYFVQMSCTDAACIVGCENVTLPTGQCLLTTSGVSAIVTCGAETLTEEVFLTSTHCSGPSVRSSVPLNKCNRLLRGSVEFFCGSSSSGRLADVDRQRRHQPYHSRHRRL
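Purified cruzain at 1.5 nM, pre-incubated 15 min with compound at room temperature in 100 mM sodium acetate pH 5.5, 5 mM DTT, 0.00005% Triton X-100. Reaction started with 2 uM Z-FR-AMC; AMC fluorescence increase over 60 s gives rate.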
Cruzain Triton: inhibitors of Trypanosoma cruzi cruzain with detergent; AID 1478; Potency, µM, without a hit: max response, negative = inhibition, usual class: inhibitors; P25779; purified cruzain, Z-FR-AMC fluorescence, 0.01% Triton; 0.43% of 200,000 active;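 also: plate controls were neutral wells for no effect and buffer without enzyme for full effect; nearly all actives have a fitted effect of over 40% in size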
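Enzyme 1.5 nM, Z-FR-AMC 2 uM, NaOAc 100 mM pH 5.5, DTT 5 mM, Triton X-100 0.01%; 15 min RT compound preincubation; kinetic ex360/em450, 60 s delta.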
Starred values were filed as active, the others as inactive; ! = not active in a repeat. A selection: hits, their analogues and other compounds. The true share with any hit is near 2.4%. Calls follow the shape of the dose curve; as a rule, active = well fitted curve in the direction sought with a large enough effect; inconclusive = small, poorly fitted or top-dose-only effect, or another doubt; inactive = no such curve, though single readings can be large; an effect the other way counts as inactive or inconclusive. Potency is read from the fitted curve at half-maximal effect.

Results for O=C(/C=C/c1ccccc1)Nc1ncn[nH]1 ?
Cruzain inh noDet: 2%; Cruzain Triton: 5%

What do the screens show for `COc1ccccc1C(=O)NC(=Nc1nc2ccccc2o1)NC(=O)c1ccccc1OC`?
Cruzain inh noDet: inconclusive; Cruzain Triton: 4%

Results for COc1ccc(Cn2c(=O)[nH]c3cc(C(=O)N4CCN(c5cc(Cl)ccc5C)CC4)ccc3c2=O)cc1 ?
Cruzain inh noDet: 5%; Cruzain Triton: 1%

What do the screens show for `CC1=CC(C)(C)Nc2ccccc21`?
Cruzain inh noDet: 16µM*!; Cruzain Triton: 0%

What do the screens show for `NC(N)=N/N=C(/c1ccccc1)c1ccc(O)cc1O`?
Cruzain inh noDet: -5%; Cruzain Triton: -3%

Results for O=C(Cn1c(SCc2ccccc2F)nc2ccncc21)Nc1ccccc1C(F)(F)F ?
Cruzain inh noDet: 7%; Cruzain Triton: -17%

What do the screens show for `CCOC(=O)c1ccc(NC(=O)Nc2cc(C)on2)cc1`?
Cruzain inh noDet: 16µM*; Cruzain Triton: 2%

What do the screens show for `Cc1cc(C(=O)CSc2nnc(N)s2)c(C)n1CCc1ccc(F)cc1`?
Cruzain inh noDet: 16µM*; Cruzain Triton: 3%

Results for CCn1c(SCC(=O)Nc2ccccc2)nc2c([nH]c3ccccc32)c1=O ?
Cruzain inh noDet: -5%; Cruzain Triton: -3%

How did CCOc1ccc(N2C(=O)CS(=O)(=O)C23C(=O)N(Cc2cccc(Cl)c2)c2ccccc23)cc1 (stereo unspecified) do in these assays?
Cruzain inh noDet: 10µM*; Cruzain Triton: -3%

How did Cc1c(NC(=O)c2ccc(N3CCCC3)c([N+](=O)[O-])c2)cccc1-c1nc2ccccc2s1 do in these assays?
Cruzain inh noDet: 7.9µM*; Cruzain Triton: -7%

Results for CCn1c(CSc2nnc(C)n2-c2ccccc2)nc2cc(S(=O)(=O)N(C)C)ccc21 ?
Cruzain inh noDet: 5%; Cruzain Triton: 6%

How did Cc1ccc(NC(=O)CC2SC(=NCC3CCCO3)NC2=O)cc1Cl (stereo unspecified) do in these assays?
Cruzain inh noDet: -5%; Cruzain Triton: 1%

What do the screens show for `CC1=Nc2cccc3cccc(c23)N1`?
Cruzain inh noDet: -16%; Cruzain Triton: -2%

What do the screens show for `COC(=O)c1cc(OC)c(OC)cc1NC(=O)CN1C(=O)c2ccccc2C1=O`?
Cruzain inh noDet: inconclusive; Cruzain Triton: 2%

Results for O=C1CSC(c2cn(-c3ccccc3)nc2-c2cc3ccccc3oc2=O)N1Cc1ccccc1 (stereo unspecified) ?
Cruzain inh noDet: inconclusive; Cruzain Triton: 28µM*

How did C=C(C)Cn1c(CCCNC(=O)CC)nc2ccccc21 do in these assays?
Cruzain inh noDet: 6%; Cruzain Triton: 0%

What do the screens show for `Cc1ccc2nc(/N=C(\N)NC(=O)N3c4ccccc4Sc4ccccc43)nc(C)c2c1`?
Cruzain inh noDet: inconclusive; Cruzain Triton: -4%

Results for COc1ccc(C(=O)COC(=O)c2cccc(NC(=O)c3ccc(OC)c(OC)c3)c2)cc1 ?
Cruzain inh noDet: inconclusive; Cruzain Triton: -3%

Results for CC1CCc2onc(C(=O)N3CCN(c4ccc(F)cc4)CC3)c2C1 (stereo unspecified) ?
Cruzain inh noDet: -1%; Cruzain Triton: 1%

Results for CCN(CC)C(=O)c1ccccc1NC(=O)c1cccc(S(=O)(=O)N2CCC(C)CC2)c1 ?
Cruzain inh noDet: -7%; Cruzain Triton: -1%

How did CCC1CCc2c(sc(NC(=O)CSc3nc(-c4ccco4)cc(C(F)(F)F)n3)c2C#N)C1 (stereo unspecified) do in these assays?
Cruzain inh noDet: 1.3µM*; Cruzain Triton: 4%

How did O=[N+]([O-])c1cccc(/C=C/c2nc(C=Nc3ccccc3)c(O)o2)c1 do in these assays?
Cruzain inh noDet: 13µM*; Cruzain Triton: 0%

What do the screens show for `COc1cccc(CNC(=O)C2CCCN(S(=O)(=O)c3ccc4c(ccn4C)c3)C2)c1OC` (stereo unspecified)?
Cruzain inh noDet: -1%; Cruzain Triton: -1%

Results for Cc1ccccc1OCc1nnc(SCC(=O)Nc2ccc3c(c2)oc2ccccc23)n1C ?
Cruzain inh noDet: 20µM*; Cruzain Triton: 1%

What do the screens show for `CCOC(=O)C1CCN(C(=O)c2nn(-c3ccc(OC)cc3)c(=O)c3c2c2ccccc2n3C)CC1`?
Cruzain inh noDet: -3%; Cruzain Triton: -2%

Results for CC(=O)c1cc2c(cc1NC(=O)c1cnn(-c3ccc(C)cc3)c1-n1cccc1)OCO2 ?
Cruzain inh noDet: -12%; Cruzain Triton: -3%

What do the screens show for `Cc1ccc2oc(C(=O)N(Cc3ccccc3F)C3CCS(=O)(=O)C3)c(C)c2c1` (stereo unspecified)?
Cruzain inh noDet: 4%; Cruzain Triton: -9%

How did Cc1cccc(C2=NN(c3ccccc3)[C@H](CO)[C@H]2c2ccc(Cl)cc2)c1 do in these assays?
Cruzain inh noDet: 35µM*; Cruzain Triton: 0%

Results for COc1ccc(OC)c(NC(=O)C2Cc3ccccc3CN2S(=O)(=O)c2ccc(F)cc2)c1 (stereo unspecified) ?
Cruzain inh noDet: inconclusive; Cruzain Triton: -3%

What do the screens show for `N/N=c1\sc2ccccc2n1-c1ccccc1`?
Cruzain inh noDet: 16µM*; Cruzain Triton: -3%

Results for COCCn1c(=O)c(-c2cc(F)cc(F)c2)nc2cnc(OC)nc21 ?
Cruzain inh noDet: -4%; Cruzain Triton: -4%

How did CCOc1ccc(NC(=O)Cn2c(=O)n(Cc3nc(-c4ccccc4)no3)c(=O)c3cc4c(cc32)OCO4)cc1 do in these assays?
Cruzain inh noDet: -17%; Cruzain Triton: -2%

How did C(=N\Nc1nc(-c2ccccc2)cs1)/c1cccs1 do in these assays?
Cruzain inh noDet: 25µM*; Cruzain Triton: -6%

What do the screens show for `O=C(c1cc(F)cc(F)c1)N1CCC(c2nc(-c3ccc(S(=O)(=O)N4CCCC4)cc3)no2)CC1`?
Cruzain inh noDet: 2%; Cruzain Triton: 2%

Results for O=C(NCc1ccco1)c1ccc(Cn2c(=O)c3ccccc3n(Cc3cccc(Cl)c3)c2=O)cc1 ?
Cruzain inh noDet: inconclusive; Cruzain Triton: 1%

Results for Cc1ccccc1Nc1sc(C(=O)c2ccc3c(c2)OCO3)c(N)c1S(=O)(=O)c1ccccc1 ?
Cruzain inh noDet: 7.9µM*; Cruzain Triton: -3%

What do the screens show for `Cc1c(Cl)cccc1NC(=O)c1oc2ccc(S(=O)(=O)N3CCCCCC3)cc2c1C`?
Cruzain inh noDet: -18%; Cruzain Triton: 1%

What do the screens show for `O=c1c(CCc2ccccc2)nc2cnc(Nc3ccccc3)nc2n1Cc1cccs1`?
Cruzain inh noDet: 25µM*; Cruzain Triton: 4%

What do the screens show for `Cc1ccc(-n2cc(-c3ccccc3)nc2S(=O)(=O)CC(=O)Nc2ccc(F)cc2)cc1`?
Cruzain inh noDet: 27%; Cruzain Triton: 8%

What do the screens show for `N#Cc1ccc(-c2cccnc2)nc1SCC(=O)Nc1sc2c(c1C#N)CCC2`?
Cruzain inh noDet: -1%; Cruzain Triton: 3%

Results for O=C(N/N=C/C=C/c1ccccc1)c1ccncc1 ?
Cruzain inh noDet: 3%; Cruzain Triton: -10%

Results for COc1ccc2cc(/C=N/NC(=O)c3ccc(CN(c4cccc(Cl)c4Cl)S(C)(=O)=O)cc3)c(Cl)nc2c1 ?
Cruzain inh noDet: 25µM*; Cruzain Triton: -12%

Results for COc1ccc(-c2nc3ccc(NS(=O)(=O)c4ccc(C)cc4)cc3o2)cc1 ?
Cruzain inh noDet: -10%; Cruzain Triton: -6%

What do the screens show for `COc1cccc(NC(=O)/C(C#N)=C\c2cn(Cc3ccc(C)cc3)c3ccccc23)c1`?
Cruzain inh noDet: 7.9µM*; Cruzain Triton: -2%

Results for COc1ccc2[nH]cc(CCNc3ccnc(-c4cccc(NS(C)(=O)=O)c4)n3)c2c1 ?
Cruzain inh noDet: 0%; Cruzain Triton: -4%

What do the screens show for `Cc1ccc(C)c(NC(=O)Cn2c(=O)n(Cc3ccc4c(c3)OCO4)c(=O)c3ccc(C(=O)NC4CCCCC4)cc32)c1`?
Cruzain inh noDet: -11%; Cruzain Triton: 0%
